In PubChem BioAssay (EPA / NIEHS) one finds outcome and AC50 data, which are given here for 40 molecules.

Active and inactive are the calls of the source. Rule for the calls: active = hit-call score of the fitted dose curve at least 0.9, where 1 is the maximum; inactive = score below 0.9.

Read-out in the assay: growth arrest and DNA damage 45 (GADD45G), GADD45G (gene 10912)
Kind of assay: LTEA_HepaRG_GADD45G: Life Technologies and Expression Analysis (LTEA) Assay for growth arrest and DNA damage 45 (GADD45G) using HepaRG (AID 2283499). The note with it: mRNA level, 48 h; actives raise or lower the signal. As to the method: LTEA_HepaRG is a cell based, multiplexed-readout assay that uses HepaRG, a human liver cell line, with measurements taken at 48 hours after chemical dosing on a 96-well plate.LTEA_HepaRG_GADD45G is one of 102 assay component(s) measured in the LTEA HepaRG cell culture assay. It is a marker of Cell proliferation, survival, death.Data from the assay component LTEA_HepaRG_GADD45G was analyzed into 1 endpoint. This assay endpoint, LTEA_HepaRG_GADD45G, was analyzed with bidirectional fitting relative to DMSO as the negative control and baseline of activity. Using a type of inducible reporter, measures of mRNA induction for gain or loss-of-signal activity can be used to understand regulation of transcription factor activity. To generalize the intended target to other relatable targets, this assay endpoint is annotated to the mutagenicity response intended target family, where the subfamily is Cell proliferation, survival, death.
A total of 1060 chemcials from the ToxCast library were tested in eight-point concentration-response experiments. Cell culture and cytotoxicity assays were conducted at Thermo Fisher Scientific's Custom Services facility (Madison, WI). A single lot of human HepaRG cells (Thermo Fisher Scientific, Frederick, MD) was used for the cell culture experiments. 96-well format collagen type I coated plates of human HepaRG cells were prepared using established methods. Briefly, cryopreserved HepaRG cells were thawed, plated at a density of approximately 100,000 cells/well in HepaRG Thaw, Plate, and General Purpose media (HPRG770, Thermo Fisher Scientific), and incubated for 48 hours. 0.5% DMSO was selected as vehicle control to balance the requisite need of DMSO in HepaRG cultures to maintain differentiation (for example, baseline metabolism, proportions of hepatocytes vs. cholangiocytes), while enabling further hepatic receptor pathway activation (for example, PXR and CAR) in response to chemical exposure. 48 hours after plating, the culture medium was replaced with HepaRG Serum-Free Incudtion Media. Cells were exposed to each test chemical in duplicate and maintained in CO2 incubators for another 48 hours. Chemical plates were thawed to room temperature and 200x concentrations of treatment groups were prepared. 8-point conentration-reponse curves were made with the highest exposure at 100 uM, followed by half-log dilutions, all in 0.5% DMSO. Each test plate contained variouse controls, induction positive controls (1mM phenobarbital), cytotoxicity positive controls ([…] aflatoxin B1), vehicle controls (0.5% DMSO), and total lysis controls (0.5% DMSO). Cell morphology images were taken using an Essen IncuCyte FLR automated microscope, with six 96-well plates imaged in about 24 minutes. Images were captured and exported and JPEG files. Spent culture media was transfered to black-well plates for the LDH assay, and remaining media was sorted at -80 C for later use. Cells were treated with RLT buffer and frozen until shipped for gene expression analysis. Total RNA was isolated from the cell suspension in 75 uL of Buffer RLT (Qiagen, Germantown, MD 20874) by Quintiles/Expression Analysis (Durham, NC) using a custom isolation procedure. Total RNA from each plate well was transferred to a preamplification plate. Fluidigm's 96.96 Dynamic ArrayTM (Fluidigm, Amsterdam, the Netherlands) technology was used for gene expression analyses by quantitative reverse transcription polymerase chain reaction (qRT-PCR, performed by Quintiles/Expression Analysis, Durham, NC)89. Standard TaqManTM Assays (Applied Biosystems/ThermoFisher Scientific, Foster City, CA) were used to assess the expression of 93 genes selected based on their selectivity and sensitivity to important hepatic receptors known to be modulated by environmental chemicals; importance in human hepatocyte functionality; and hepatotoxicity. […]
`Cc1ccc(C)c(C)c1`: the outcome was inactive.

On to `O=c1[nH]cc(F)c(=O)[nH]1`, for which the call was inactive. Consider `CC(=O)OCCOCCOCCOC(C)=O`, for which the molecule was called inactive. Turning to `CC(=O)C(C)=CC1C(C)=CCCC1(C)C` (stereo not given), the molecule was classed as inactive. Turning to `Cc1cccc(Nc2cc(Cl)nc(SCC(=O)O)n2)c1C`, the call was inactive. On the same count and under the same terms, to `NCCO` belongs “inactive”; to `NS(=O)(=O)c1cc2c(cc1Cl)NCNS2(=O)=O`, “inactive”; to `C=CCOC(=O)c1ccccc1C(=O)OCC=C`, “inactive”.

Regarding `Cc1c(C(=O)O)c(O)cc2c1C(=O)c1c(O)c([C@@H]3O[C@H](CO)[C@@H](O)[C@H](O)[C@H]3O)c(O)c(O)c1C2=O`, the call was inactive. With `CCCCCCC(=O)OCC`, the call was inactive. On the same count and under the same terms, the value for `CC(=O)Oc1ccccc1C(=O)O` was “inactive”; that for `Cc1cccc(C)c1O` was “inactive”. On the same count and under the same terms, the value for `Cc1ccc(C)c(O)c1C` was “inactive”; that for `CCCCOC(=O)CCCCCCCCC(=O)OCCCC` was “inactive”.

On to `CCCCCCCC=O`, for which the molecule was classed as inactive. Regarding `NCC1(Cc2noc(=O)[nH]2)CCCCC1`, the molecule was classed as inactive. In the case of `Cc1ccc(N(C)C)cc1`, the result was inactive. Turning to `O=[N+]([O-])C(CO)(CO)CO`, the result was inactive. The same measure, in the same setting: the value for `CCOc1ccc2c(c1)C(C)=CC(C)(C)N2` was “inactive”. With `Oc1ccc2ccccc2c1N=Nc1ccccc1`, the half-maximal activity concentration (AC50) is 12.6 µM (active). The same measure, in the same setting: the value for `Nc1ccccc1N` was 67.7 µM (active). On to `O=C(OCCCCCOC(=O)c1ccccc1)c1ccccc1`, for which the outcome was inactive. As to `Clc1cc(Cl)c(Cl)cc1Cl`, the result was inactive. On to `CCCCCCCCCCC`, for which the outcome was inactive. On the same count and under the same terms, the value for `CCCCCCCCCCCC(=O)OC` was “inactive”; that for `CC=Cc1ccc(O)c(OC)c1` was “inactive”; that for `Cc1cccc([N+](=O)[O-])c1C` was “inactive”.

`Cc1ccc2ncccc2c1`: the outcome was inactive.

With `Oc1ccc2c(c1)OC[C@@H](N1CCC(O)(c3ccc(F)cc3)CC1)[C@H]2O`, the molecule was called inactive.

Turning to `CC1(C)NC(=O)NC1=O`, the call was inactive.

Turning to `CCCc1cc(=O)[nH]c(=S)[nH]1`, the call was inactive. Turning to `CC1=C(/C=C/C(C)=C/C=C/C(C)=C/CO)C(C)(C)CCC1`, the outcome was inactive. The same measure, in the same setting: to `Cc1ccccc1Cl` belongs “inactive”; to `CCOC(=O)C(C)(C)Oc1ccc(Cl)cc1`, “inactive”; to `Nc1ccc(S(=O)(=O)c2ccc(N)cc2)cc1`, “inactive”. Regarding `Cc1oc(-c2ccccc2)nc1CCOc1cccc2c1ccn2CCC(=O)O`, the concentration at half-maximal activity (AC50) is 90.2 µM (active). For `CCCCc1ccc2c(n1)[C@@H](c1ccc(OC)cc1C[C@H](C)C(=O)O)[C@H](C(=O)O)[C@H]2c1ccc2c(c1)OCO2`, the call was inactive. For the molecule `CCCCCCCCCCCCCCCC`, the molecule was classed as inactive. Consider `CCCCCCCCCCO`, for which the outcome was inactive. On the same count and under the same terms, the value for `Cc1nc(-c2ccc3c(c2)CCN(CCC2CCC(NC(=O)/C=C/c4ccc(F)cc4)CC2)CC3)no1` (stereo not given) was “inactive”.
